# Assay results published in PubChem BioAssay (Tox21).
# Results filed as inconclusive are left out. A number with no mark means an inactive call. Activity calls are given as the source filed them. Calls come from the whole dose curve.
# Test: qHTS assay for small molecule disruptors of the mitochondrial membrane potential - cell viability (AID 720634);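 note: human HepG2 liver cancer cells; nearly all actives have a fitted effect of over 20% in size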
# Conditions: HepG2 viability, ATP luminescence (CellTiter-Glo), 1 h; series mostly up to 83.2 µM; activity change, negative = cytotoxicity: at the top concentration
# Method in brief: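 Human hepatoma HepG2 cells were treated for 1 hr with test chemicals, then given m-MPI dye and CellTiter-Glo. Cell viability reflects luminescence proportional to cellular ATP.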
# % is set by controls: 0 for no effect and ±100 for the full control effect.
SMILES,"activity change, negative = cytotoxicity",outcome
O=C1[C@@H]2[C@H]3CC[C@H](C3)[C@@H]2C(=O)N1CCCCN1CCN(c2ncccn2)CC1,6.32%,
CNS(=O)(=O)c1cc(C(=O)N2CCC(CCN3C4CCC3CC(n3c(C)nc5ccccc53)C4)(c3cccc(F)c3)CC2)c(Cl)cc1F (stereo not given),-10%,
COc1ccc(CCN(C)CCCN2CCc3cc(OC)c(OC)cc3CC2=O)cc1OC,6.56%,
CCCCCC,7.25%,
CC1CCCO1 (stereo not given),5.76%,
CSCC[C@H](NC(=O)[C@H](Cc1c[nH]c2ccccc12)NC(=O)CCNC(=O)OC(C)(C)C)C(=O)N[C@@H](CC(=O)O)C(=O)N[C@@H](Cc1ccccc1)C(N)=O,-5.47%,
COc1ccc(-c2cc(=S)ss2)cc1,11.5%,
COc1ccc(-n2nc(C(F)F)cc2-c2ccc(S(C)=O)cc2)cc1 (stereo not given),-8.12%,
SCCc1cnccn1,4.65%,
CCC(C)(C)C(=O)O,7.04%,
CCCCCCCC/C=C\CCCCCCCC(=O)OCCO,6.05% [at 95.3 µM],
COc1ccc(N)c([N+](=O)[O-])c1,11.1%,
COc1ccc2nc(S(=O)Cc3ncc(C)c(OC)c3C)[nH]c2c1 (stereo not given),,inactive
O=C(O)c1ccc(O)cc1O,4.84% [at 95.3 µM],
c1ccc(CNc2ncnc3c2ncn3C2CCCCO2)cc1 (stereo not given),4.97%,
C[C@@H]1[C@H](O)[C@@H](C)/C=C/C=C\C=C\C=C\C=C\C=C\C=C\[C@H](O[C@@H]2O[C@H](C)[C@@H](O)[C@H](N)[C@@H]2O)C[C@@H]2O[C@](O)(C[C@@H](O)C[C@@H](O)[C@H](O)CC[C@@H](O)C[C@@H](O)CC(=O)O[C@H]1C)C[C@H](O)[C@H]2C(=O)O (stereo in doubt),-10.1%,
O=C(O)CCC(=O)OC[C@@H](NC(=O)C(Cl)Cl)[C@H](O)c1ccc([N+](=O)[O-])cc1,3.53%,
CC(=O)OCCC(C)CC(C)(C)C (stereo not given),16%,
O=C1NC(=O)c2cccc3cccc1c23,6.77%,
CCCCC[C@H](O)/C=C/[C@H]1[C@H](O)CC(=O)[C@@H]1C/C=C\CCCC(=O)O,5.91%,
CC[C@@H](CO)NCCN[C@@H](CC)CO,-9.32% [at 39.1 µM],
CCCCOC(=O)CCCCC(=O)OCCCC,9.04%,
O=C(O)c1cccc(C[C@@H]2COc3ccc(OCc4nc5cc(F)ccc5s4)cc3[C@@H]2O)c1,-12%,
CN(C)CC/C=C1\c2ccccc2Sc2ccc(Cl)cc21,-18%,
CCOC(=O)c1ccc(NC(=O)CN2CCCCC2)cc1,7.11%,
